± gives the standard deviation.

What all share (assay): peptide microarray binding signal (635 nm), min-max normalized on array (fraction of array maximum); higher = stronger binding
Holding throughout (settings): peptide region: H3 1-13

Experiment [1] has as its target T1, HaloTag-ATRX ADD domain (163-292).
T1 chain: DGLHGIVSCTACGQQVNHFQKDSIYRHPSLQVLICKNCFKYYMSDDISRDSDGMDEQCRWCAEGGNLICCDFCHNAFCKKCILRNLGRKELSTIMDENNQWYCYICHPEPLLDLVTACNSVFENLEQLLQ
The procedure: (§1)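 Histone 13-mer peptides were synthesized as cellulose conjugates with a C-terminal 20-atom PEG linker and printed in triplicate on nitrocellulose. The sequence given is the unmodified backbone; PTMs (Kme1/2/3, Kac, Sph/Tph, Rme/Rme2a/Rme2s, Rcit) are listed in the label and the 'peptide modifications' condition. Slides were probed at 4 °C for 1 h with biotin-labelled (HQ)5-HaloTag reader fusions (ATRX-ADD, ING2-PHD) then streptavidin-Alexa647, or with rabbit histone antibodies then anti-rabbit Alexa647. The mean 635 nm signal of the triplicate spots was scaled 0-1 between the lowest and highest values on each array.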

Experiment [2] has as its target HaloTag-ING2 PHD (mouse Ing2 200-280). The method, then: as §1
The target of experiment [3] is anti-H3K4me3 antibody ab8580. The procedure:
as §1

For experiment [4], the target named is anti-H3K9me3 antibody ab8898. The method, then: as §1
The mark [5] stands for this setting: peptide modifications: H3R8me1 H3K9me1, binder concentration: 1:2,000 dilution.
[6] abbreviates: peptide modifications: H3R8me1 H3K9me1, binder concentration: 1:10,000 dilution.
The mark [7] stands for this setting: peptide modifications: H3R8me2a H3K9me2, binder concentration: 1:2,000 dilution.
[8] abbreviates: peptide modifications: H3R8me2a H3K9me2, binder concentration: 1:10,000 dilution.
[9] abbreviates: peptide modifications: H3T3ph H3K4ac, binder concentration: 1:2,000 dilution.
Setting [10] is: peptide modifications: H3T3ph H3K4ac, binder concentration: 1:10,000 dilution.
Setting [11] is: peptide modifications: H3R8me1, binder concentration: 1:2,000 dilution.
The mark [12] stands for this setting: peptide modifications: H3R8me1, binder concentration: 1:10,000 dilution.
Where [13] appears, read: peptide modifications: H3R8cit H3K9me3, binder concentration: 1:2,000 dilution.
The mark [14] stands for this setting: peptide modifications: H3R8cit H3K9me3, binder concentration: 1:10,000 dilution.
The mark [15] stands for this setting: peptide modifications: H3R8me2s, binder concentration: 1:2,000 dilution.
The mark [16] stands for this setting: peptide modifications: H3R8me2s, binder concentration: 1:10,000 dilution.
Where [17] appears, read: peptide modifications: H3R8me2a H3K9ac, binder concentration: 1:2,000 dilution.
Setting [18] is: peptide modifications: H3R8me2a H3K9ac, binder concentration: 1:10,000 dilution.
Setting [19] is: peptide modifications: H3R8me2s H3K9me2, binder concentration: 1:2,000 dilution.
[20] abbreviates: peptide modifications: H3R8me2s H3K9me2, binder concentration: 1:10,000 dilution.
The mark [21] stands for this setting: peptide modifications: H3T3ph H3K4me1, binder concentration: 1:2,000 dilution.
Setting [22] is: peptide modifications: H3T3ph H3K4me1, binder concentration: 1:10,000 dilution.
The mark [23] stands for this setting: peptide modifications: H3R8me1 H3K9ac, binder concentration: 1:2,000 dilution.
[24] abbreviates: peptide modifications: H3R8me1 H3K9ac, binder concentration: 1:10,000 dilution.

Regarding ARTKQTARKSTGG [H3 1-13 A R T K Q T A Rme Kme S T G G], the “peptide microarray binding signal” value in experiment [1] (peptide modifications: H3R8me1 H3K9me1, binder concentration: 50 nM) stood at 0.0189 ± 0.0012; in experiment [1] (peptide modifications: H3R8me1 H3K9me1, binder concentration: 500 nM), 0.0502 ± 0.0023; in experiment [2] (peptide modifications: H3R8me1 H3K9me1, binder concentration: 10 nM), 0.0183 ± 0.0025; in experiment [2] (peptide modifications: H3R8me1 H3K9me1, binder concentration: 100 nM), 0.0398 ± 0.0084; in experiment [3] (setting [5]), 0.00206 ± 9e-05; in experiment [3] (setting [6]), 0.00108 ± 5e-05. For the same molecule, the “peptide microarray binding signal” value stood at 0.00319 ± 0.00084 in experiment [4] (setting [5]) and 0.00202 ± 3.2e-05 in experiment [4] (setting [6]).

For ARTKQTARKSTGG [H3 1-13 A R T K Q T A Rme2a Kme2 S T G G], the “peptide microarray binding signal” value in experiment [1] (peptide modifications: H3R8me2a H3K9me2, binder concentration: 50 nM) is 0.0425 ± 0.0031; in experiment [1] (peptide modifications: H3R8me2a H3K9me2, binder concentration: 500 nM), 0.0913 ± 0.0063; in experiment [2] (peptide modifications: H3R8me2a H3K9me2, binder concentration: 10 nM), 0.044 ± 0.0014; in experiment [2] (peptide modifications: H3R8me2a H3K9me2, binder concentration: 100 nM), 0.06 ± 0.0041; in experiment [3] (setting [7]) it was 0.00357 ± 0.00013; in experiment [3] (setting [8]), 0.00314 ± 4.6e-05. Moreover, the “peptide microarray binding signal” value in experiment [4] (setting [7]) amounted to 0.00355 ± 0.00032; in experiment [4] (setting [8]), 0.00334 ± 0.00031.

On to ARTKQTARKSTGG [H3 1-13 A R Tph Kac Q T A R K S T G G], for which the “peptide microarray binding signal” value in experiment [1] (peptide modifications: H3T3ph H3K4ac, binder concentration: 50 nM) came out at 0.00699 ± 0.00027; in experiment [1] (peptide modifications: H3T3ph H3K4ac, binder concentration: 500 nM), 0.0189 ± 0.0052; in experiment [2] (peptide modifications: H3T3ph H3K4ac, binder concentration: 10 nM) it was 0.01 ± 0.0027; in experiment [2] (peptide modifications: H3T3ph H3K4ac, binder concentration: 100 nM), 0.024 ± 0.0049; in experiment [3] (setting [9]), 0.00177 ± 0.0002; in experiment [3] (setting [10]), 0.00325 ± 0.0004. Besides, the “peptide microarray binding signal” value amounted to 0.00104 ± 0.00017 in experiment [4] (setting [9]) and 0.00156 ± 0.00017 in experiment [4] (setting [10]).

Turning to ARTKQTARKSTGG [H3 1-13 A R T K Q T A Rme K S T G G], the “peptide microarray binding signal” value stood at 0.00875 ± 0.0009 in experiment [1] (peptide modifications: H3R8me1, binder concentration: 50 nM); 0.0184 ± 0.00056 in experiment [1] (peptide modifications: H3R8me1, binder concentration: 500 nM); 0.005013 ± 5e-05 in experiment [2] (peptide modifications: H3R8me1, binder concentration: 10 nM); 0.0155 ± 0.0047 in experiment [2] (peptide modifications: H3R8me1, binder concentration: 100 nM); 0.000717 ± 4.6e-05 in experiment [3] (setting [11]); 0.000685 ± 2.6e-05 in experiment [3] (setting [12]). In addition, the “peptide microarray binding signal” value is 0.00071 ± 4.4e-05 in experiment [4] (setting [11]) and 0.000519 ± 5.6e-06 in experiment [4] (setting [12]).

On to ARTKQTARKSTGG [H3 1-13 A R T K Q T A Rcit Kme3 S T G G], for which the “peptide microarray binding signal” value in experiment [1] (peptide modifications: H3R8cit H3K9me3, binder concentration: 50 nM) was found to be 0.325 ± 0.047; in experiment [1] (peptide modifications: H3R8cit H3K9me3, binder concentration: 500 nM), 0.387 ± 0.024; in experiment [2] (peptide modifications: H3R8cit H3K9me3, binder concentration: 10 nM) it was 0.0423 ± 0.0029; in experiment [2] (peptide modifications: H3R8cit H3K9me3, binder concentration: 100 nM) it was 0.055 ± 0.0029; in experiment [3] (setting [13]), 0.0234 ± 0.008; in experiment [3] (setting [14]) it was 0.0152 ± 0.0012. The “peptide microarray binding signal” value in experiment [4] (setting [13]) came out at 0.331 ± 0.019; in experiment [4] (setting [14]) it was 0.296 ± 0.055.

Turning to ARTKQTARKSTGG [H3 1-13 A R T K Q T A Rme2s K S T G G], the “peptide microarray binding signal” value in experiment [1] (peptide modifications: H3R8me2s, binder concentration: 50 nM) stood at 0.007899 ± 6.4e-05; in experiment [1] (peptide modifications: H3R8me2s, binder concentration: 500 nM), 0.0258 ± 0.00046; in experiment [2] (peptide modifications: H3R8me2s, binder concentration: 10 nM) it was 0.0129 ± 0.00049; in experiment [2] (peptide modifications: H3R8me2s, binder concentration: 100 nM) it was 0.0364 ± 0.027; in experiment [3] (setting [15]), 0.00759 ± 0.0043; in experiment [3] (setting [16]), 0.00302 ± 0.00087. Further, the “peptide microarray binding signal” value was 0.0037 ± 0.00057 in experiment [4] (setting [15]) and 0.00254 ± 0.00038 in experiment [4] (setting [16]).

As for ARTKQTARKSTGG [H3 1-13 A R T K Q T A Rme2a Kac S T G G], the “peptide microarray binding signal” value in experiment [1] (peptide modifications: H3R8me2a H3K9ac, binder concentration: 50 nM) stood at 0.0172 ± 0.00041; in experiment [1] (peptide modifications: H3R8me2a H3K9ac, binder concentration: 500 nM) it was 0.0506 ± 0.0025; in experiment [2] (peptide modifications: H3R8me2a H3K9ac, binder concentration: 10 nM), 0.0458 ± 0.0028; in experiment [2] (peptide modifications: H3R8me2a H3K9ac, binder concentration: 100 nM), 0.0544 ± 0.012; in experiment [3] (setting [17]) it was 0.00338 ± 0.00042; in experiment [3] (setting [18]) it was 0.00285 ± 0.00048. Also, the results for the “peptide microarray binding signal” value in experiment [4] (setting [17]) and in experiment [4] (setting [18]) were 0.00364 ± 0.00047 and 0.00179 ± 4.5e-05, respectively.

For the molecule ARTKQTARKSTGG [H3 1-13 A R T K Q T A Rme2s Kme2 S T G G], the “peptide microarray binding signal” value in experiment [1] (peptide modifications: H3R8me2s H3K9me2, binder concentration: 50 nM) turned out to be 0.0108 ± 0.00034; in experiment [1] (peptide modifications: H3R8me2s H3K9me2, binder concentration: 500 nM), 0.0202 ± 0.00096; in experiment [2] (peptide modifications: H3R8me2s H3K9me2, binder concentration: 10 nM), 0.0292 ± 0.0027; in experiment [2] (peptide modifications: H3R8me2s H3K9me2, binder concentration: 100 nM), 0.049 ± 0.0084; in experiment [3] (setting [19]), 0.00447 ± 0.00012; in experiment [3] (setting [20]), 0.00451 ± 0.00027. Further, the “peptide microarray binding signal” value in experiment [4] (setting [19]) stood at 0.00805 ± 0.0035; in experiment [4] (setting [20]) it was 0.0049 ± 0.00019.

Take ARTKQTARKSTGG [H3 1-13 A R Tph Kme Q T A R K S T G G]: the “peptide microarray binding signal” value in experiment [1] (peptide modifications: H3T3ph H3K4me1, binder concentration: 50 nM) amounted to 0.00492 ± 0.00024; in experiment [1] (peptide modifications: H3T3ph H3K4me1, binder concentration: 500 nM), 0.0238 ± 0.013; in experiment [2] (peptide modifications: H3T3ph H3K4me1, binder concentration: 10 nM) it was 0.00376 ± 0.00014; in experiment [2] (peptide modifications: H3T3ph H3K4me1, binder concentration: 100 nM) it was 0.021 ± 0.002; in experiment [3] (setting [21]), 0.021 ± 0.0064; in experiment [3] (setting [22]), 0.00765 ± 0.0012. Moreover, the “peptide microarray binding signal” value in experiment [4] (setting [21]) came out at 0.00298 ± 0.00034; in experiment [4] (setting [22]) it was 0.0015 ± 5.1e-05.

As to ARTKQTARKSTGG [H3 1-13 A R T K Q T A Rme Kac S T G G], the “peptide microarray binding signal” value in experiment [1] (peptide modifications: H3R8me1 H3K9ac, binder concentration: 50 nM) stood at 0.00721 ± 8e-05; in experiment [1] (peptide modifications: H3R8me1 H3K9ac, binder concentration: 500 nM), 0.0187 ± 0.0017; in experiment [2] (peptide modifications: H3R8me1 H3K9ac, binder concentration: 10 nM), 0.0141 ± 0.00051; in experiment [2] (peptide modifications: H3R8me1 H3K9ac, binder concentration: 100 nM) it was 0.0352 ± 0.0065; in experiment [3] (setting [23]) it was 0.00179 ± 0.00022; in experiment [3] (setting [24]), 0.000628 ± 6.7e-06. The results for the “peptide microarray binding signal” value in experiment [4] (setting [23]) and in experiment [4] (setting [24]) were 0.00122 ± 4.2e-05 and 0.000807 ± 1.5e-05, respectively.

These data come from the supplement of paper PMC4022240.
